Source: PubChem BioAssay AID504911 (Southern Research Specialized Biocontainment Screening …, 2011)
Entries with a potency or affinity are not part of this list. Unmarked numbers belong to inactive results. How the calls were made is not given here.

test: THP-1 cell cytotoxicity, cytotoxicity control, set 4 (AID 504911); conditions: THP-1 cytotoxicity; series mostly up to 100 µM; viability: at the top concentration

SMILES	viability
COc1ccc(NC(=O)CSc2nc3ccccc3c(=O)[nH]2)cc1	111%
Cc1nc(SCC(=O)NC2CCCC2)[nH]c(=O)c1C	110%
Cc1cc(=O)[nH]c(SCC(=O)NC2CCCCC2)n1	106%
CCOC1OC(=O)C(Cl)=C1Nc1ccccc1C (configuration not stated)	91.9%
Cc1nc(SCC(=O)NC2CCCCC2)[nH]c(=O)c1C	98.9%
CC1CCN(C(=O)CSc2nc3ccccc3c(=O)[nH]2)CC1	99.6%
Cc1ccc(NC(=O)CSc2nc3ccccc3c(=O)[nH]2)cc1Cl	92.1%
CCC(Sc1nc2c(c(=O)[nH]1)CCC2)C(=O)Nc1cccc(OC)c1 (configuration not stated)	90.2%
CN1CCC(NC(=O)CSc2nc3ccccc3c(=O)[nH]2)CC1	117%
NC(=O)CSc1nc2ccccc2c(=O)[nH]1	84.8%
COc1c(N2CCNC(C)C2)c(F)cc2c(=O)c(C(=O)O)cn(C3CC3)c12 (configuration not stated)	107%
NC[C@H]1O[C@H](O[C@H]2[C@H](O)[C@@H](O[C@H]3O[C@H](CO)[C@@H](O)[C@H](N)[C@H]3O)[C@H](N)C[C@@H]2N)[C@H](O)[C@@H](O)[C@@H]1O	108%
CN(C)C(=O)CSc1nc2ccccc2c(=O)[nH]1	103%
CCOC(=O)CSc1nc(C)c(C)c(=O)[nH]1	92.5%
O=C(CSc1nc2ccccc2c(=O)[nH]1)NC1CCCCC1	113%
COC(=O)c1ccc(CNc2c(N3CCCC3)c(=O)c2=O)cc1	92.3%

SMILES	viability
CCC(Sc1nc2ccccc2c(=O)[nH]1)C(=O)Nc1cccc(OC)c1 (configuration not stated)	91.9%
CC[C@@H](CO)NCCN[C@@H](CC)CO	110%
CN[C@@H]1[C@H](O[C@H]2[C@H](O[C@H]3[C@H](O)[C@@H](O)[C@H](N=C(N)N)[C@@H](O)[C@@H]3N=C(N)N)O[C@@H](C)[C@]2(O)C=O)O[C@@H](CO)[C@H](O)[C@H]1O	115%
CCC(Sc1nc2ccccc2c(=O)[nH]1)C(=O)NC1CCCCC1 (configuration not stated)	102%
Cc1cnc(SCC(=O)NC2CCCCC2)[nH]c1=O	111%
Nc1cc(=O)[nH]c(SCC(=O)NC2CCCCC2)n1	93.1%
Cc1c[nH]c(=S)[nH]c1=O	81.8%
Cc1[nH]c(=S)[nH]c(=O)c1C	113%
CC(C)CCNC(=O)CSc1nc2c(c(=O)[nH]1)CCC2	82.7%
Cc1nc(SCC(N)=O)[nH]c(=O)c1C	110%
Cc1ccc(NC(=O)COC(=O)CCc2c[nH]c3ccccc23)cc1[N+](=O)[O-]	113%
NNC(=O)c1ccncc1	118%
Cc1cc(=O)[nH]c(=S)[nH]1	91.6%
O=c1[nH]c(=S)[nH]c2ccccc12	92.2%
Cc1nc(SCC(=O)NCCC(C)C)[nH]c(=O)c1C	97%
Cn1c(SCC(=O)NC2CCCCC2)nc2ccccc2c1=O	94.2%
